Measurements as given in publication PMC5540273 (PLoS ONE, 2017).

tested on: SGK3; conditions: concentration: 1 μM,replicates: in singlicate; n = 1
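Further: KINOMEscan kinase panel screen.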

SMILES | %Inh [%]
Cc1ccn2nc(-c3ccc(F)cc3)c(-c3ccncc3)c2c1.Cl [GW457859] | 5
CS(=O)c1ccc(-c2coc3ccc(-c4n[nH]c(=O)o4)cc23)cc1 (centres unmarked) | 15
C[C@@H](Oc1cc(-n2cnc3cc(-c4cnn(C)c4)ccc32)sc1C(N)=O)c1ccccc1Cl [GSK580432] | 0
CN1CCN(CCCNc2nccc(-c3c(-c4ccc(F)cc4)nn4cc(C(N)=O)ccc34)n2)CC1 [GW622475] | 8
C[C@@H](Oc1cc(-n2cnc3ccc(-c4ccncc4)cc32)sc1C(N)=O)c1ccccc1Cl [GSK483724] | 0
CS(=O)(=O)c1cccc(CNc2nc(Nc3ccc4c(c3)[C@@H]3C[C@@H]4CNC3=O)ncc2C(F)(F)F)c1 | 25
COc1cc(Nc2nccc(N3CCC(NC(=O)c4cccc(C#N)c4)C3)n2)cc(OC)c1OC (centres unmarked) [GSK1379751] | 0
COc1cccc(OC)c1C(=O)Nc1cccc(-c2nn3ccccc3c2-c2ccnc(Nc3cccc(F)c3)n2)c1 [GSK361065] | 65
O=C(NOCC1CC1)c1cc(Br)c(F)c(F)c1Nc1ccc(I)cc1Cl | 0
CNC(=O)c1ccccc1Nc1nc(Nc2cccc(CS(C)(=O)=O)c2)ncc1C.O=CO [GSK1520489] | 42
C[C@@H]1CNc2c(sc3ccc4nc(-c5ccc(O)cc5)ccc4c23)C(=O)N1 | 24
O=C(Nc1cccc(Oc2ccc3nccn3n2)c1)Nc1cccc(C(F)(F)F)c1 | 8
NC(=O)Nc1sc(-c2ccc(F)cc2)cc1C(N)=O [GW789449] | 31
NC(=O)c1ccc(-c2cc3ncnc(SCC(=O)O)c3s2)cc1 | 0
Cc1n[nH]c2cc(Nc3ccnc(Nc4cccc(CN5CCOCC5)c4)n3)ccc12 [GW682569] | 17
O=c1[nH]cc(-c2ccc(O)cc2)c2sc(-c3ccncc3)cc12 [GSK1033723] | 2
COC(=O)Nc1nc2cc(Oc3ccc(NC(=O)Nc4cc(C(F)(F)F)ccc4Cl)cc3)ccc2[nH]1.Cl [GW697465] | 0
O=C1NCCc2[nH]c(-c3ccncc3)cc21 | 36
Cl.Cl.NC[C@H](CC1CCCCC1)NC(=O)c1ccc(-c2ccnc3[nH]ccc23)s1 [GSK1581428] | 92.9

SMILES | %Inh [%]
CC(=O)Nc1nc2cnc(Nc3cc(NC(=O)c4cccc(CC(C)(C)C#N)c4)ccc3C)nc2s1 | 0
O=C(Nc1ccc(Oc2ccc3nc(NC(=O)C4CC4)cn3n2)c(F)c1)c1cccn(-c2ccccc2)c1=O | 0
CC(=O)Nc1ccc(-c2cc3ncnc(SCC(=O)O)c3s2)cc1 | 39
COC(=O)c1cccc(NC(=O)NC2CCN(c3ccnc(NCc4ccc(F)cc4)n3)CC2)c1 [GSK1379860] | 0
COc1ccc(Nc2nccc(N3CCC(NC(=O)c4cccc(C#N)c4)C3)n2)cc1 (centres unmarked) [GSK1379730] | 0
Cn1ccc2ncnc(Oc3ccc(NC(=O)Nc4cncc(C(F)(F)F)c4)c(Cl)c3)c21 | 0
Cn1ccc2ncnc(Oc3ccc(NC(=O)Nc4cnn(C(C)(C)C)c4)c(Cl)c3)c21 | 2
COc1cccc(C2=C(Nc3cccc(Cl)c3)C(=O)NC2=O)c1 [SB-341556] | 9
Cn1ccc2ncnc(Oc3ccc(NC(=O)Nc4cccc(C(F)(F)F)c4)c(F)c3)c21 | 2
CC(C(=O)NC1CCN(c2ccnc(Nc3ccc(F)cc3)n2)C1)c1ccc(Cl)cc1 (centres unmarked) [GSK1379713] | 0
O=C(NCC1CC1)c1ccc(-c2cc(C(=O)NC3CC3)ccc2F)cc1 [GW810445] | 0
Cc1cccc2c(-c3ccncc3)c(-c3ccc(F)cc3)nn12.Cl [GW461487] | 13
c1ccc(Oc2ccc(Nc3ccnc4ccc(-c5ccccn5)cc34)cc2)cc1 [GW407034] | 0
O=C(Nc1ccccc1)c1cccc(Oc2ccc3nccn3n2)c1 | 17
Cc1ccc2c(-c3ccnc(Nc4ccc(C(F)(F)F)cc4)n3)cnn2n1 [GW819776] | 0
CC(C)c1nc(-c2cccc(NS(=O)(=O)c3ccccc3)c2)c(-c2ccnc(Nc3ccc4c(c3)CN(C)CC4)n2)s1 [GSK1649598] | 53
CN(c1ccccc1CNc1nc(Nc2ccc3c(c2)CC(=O)N3)ncc1C(F)(F)F)S(C)(=O)=O | 32
CCn1c(-c2nonc2N)nc2cncc(Br)c21 [SB-738004] | 66

tested on: SGK; conditions: concentration: 1 μM,replicates: in singlicate; n = 1

SMILES | %Inh [%]
Cc1ccn2nc(-c3ccc(F)cc3)c(-c3ccncc3)c2c1.Cl [GW457859] | 22
CS(=O)c1ccc(-c2coc3ccc(-c4n[nH]c(=O)o4)cc23)cc1 (centres unmarked) | 31
C[C@@H](Oc1cc(-n2cnc3cc(-c4cnn(C)c4)ccc32)sc1C(N)=O)c1ccccc1Cl [GSK580432] | 0
CN1CCN(CCCNc2nccc(-c3c(-c4ccc(F)cc4)nn4cc(C(N)=O)ccc34)n2)CC1 [GW622475] | 0
C[C@@H](Oc1cc(-n2cnc3ccc(-c4ccncc4)cc32)sc1C(N)=O)c1ccccc1Cl [GSK483724] | 7
CS(=O)(=O)c1cccc(CNc2nc(Nc3ccc4c(c3)[C@@H]3C[C@@H]4CNC3=O)ncc2C(F)(F)F)c1 | 43
COc1cc(Nc2nccc(N3CCC(NC(=O)c4cccc(C#N)c4)C3)n2)cc(OC)c1OC (centres unmarked) [GSK1379751] | 3
COc1cccc(OC)c1C(=O)Nc1cccc(-c2nn3ccccc3c2-c2ccnc(Nc3cccc(F)c3)n2)c1 [GSK361065] | 18
O=C(NOCC1CC1)c1cc(Br)c(F)c(F)c1Nc1ccc(I)cc1Cl | 0
CNC(=O)c1ccccc1Nc1nc(Nc2cccc(CS(C)(=O)=O)c2)ncc1C.O=CO [GSK1520489] | 71
C[C@@H]1CNc2c(sc3ccc4nc(-c5ccc(O)cc5)ccc4c23)C(=O)N1 | 20
O=C(Nc1cccc(Oc2ccc3nccn3n2)c1)Nc1cccc(C(F)(F)F)c1 | 0
NC(=O)Nc1sc(-c2ccc(F)cc2)cc1C(N)=O [GW789449] | 1
NC(=O)c1ccc(-c2cc3ncnc(SCC(=O)O)c3s2)cc1 | 0
Cc1n[nH]c2cc(Nc3ccnc(Nc4cccc(CN5CCOCC5)c4)n3)ccc12 [GW682569] | 0
O=c1[nH]cc(-c2ccc(O)cc2)c2sc(-c3ccncc3)cc12 [GSK1033723] | 0
COC(=O)Nc1nc2cc(Oc3ccc(NC(=O)Nc4cc(C(F)(F)F)ccc4Cl)cc3)ccc2[nH]1.Cl [GW697465] | 2
O=C1NCCc2[nH]c(-c3ccncc3)cc21 | 44
Cl.Cl.NC[C@H](CC1CCCCC1)NC(=O)c1ccc(-c2ccnc3[nH]ccc23)s1 [GSK1581428] | 80

SMILES | %Inh [%]
CC(=O)Nc1nc2cnc(Nc3cc(NC(=O)c4cccc(CC(C)(C)C#N)c4)ccc3C)nc2s1 | 4
O=C(Nc1ccc(Oc2ccc3nc(NC(=O)C4CC4)cn3n2)c(F)c1)c1cccn(-c2ccccc2)c1=O | 0
CC(=O)Nc1ccc(-c2cc3ncnc(SCC(=O)O)c3s2)cc1 | 0
COC(=O)c1cccc(NC(=O)NC2CCN(c3ccnc(NCc4ccc(F)cc4)n3)CC2)c1 [GSK1379860] | 0
COc1ccc(Nc2nccc(N3CCC(NC(=O)c4cccc(C#N)c4)C3)n2)cc1 (centres unmarked) [GSK1379730] | 0
Cn1ccc2ncnc(Oc3ccc(NC(=O)Nc4cncc(C(F)(F)F)c4)c(Cl)c3)c21 | 0
Cn1ccc2ncnc(Oc3ccc(NC(=O)Nc4cnn(C(C)(C)C)c4)c(Cl)c3)c21 | 10
COc1cccc(C2=C(Nc3cccc(Cl)c3)C(=O)NC2=O)c1 [SB-341556] | 3
Cn1ccc2ncnc(Oc3ccc(NC(=O)Nc4cccc(C(F)(F)F)c4)c(F)c3)c21 | 0
CC(C(=O)NC1CCN(c2ccnc(Nc3ccc(F)cc3)n2)C1)c1ccc(Cl)cc1 (centres unmarked) [GSK1379713] | 0
O=C(NCC1CC1)c1ccc(-c2cc(C(=O)NC3CC3)ccc2F)cc1 [GW810445] | 7
Cc1cccc2c(-c3ccncc3)c(-c3ccc(F)cc3)nn12.Cl [GW461487] | 0
c1ccc(Oc2ccc(Nc3ccnc4ccc(-c5ccccn5)cc34)cc2)cc1 [GW407034] | 0
O=C(Nc1ccccc1)c1cccc(Oc2ccc3nccn3n2)c1 | 0
Cc1ccc2c(-c3ccnc(Nc4ccc(C(F)(F)F)cc4)n3)cnn2n1 [GW819776] | 9
CC(C)c1nc(-c2cccc(NS(=O)(=O)c3ccccc3)c2)c(-c2ccnc(Nc3ccc4c(c3)CN(C)CC4)n2)s1 [GSK1649598] | 77
CN(c1ccccc1CNc1nc(Nc2ccc3c(c2)CC(=O)N3)ncc1C(F)(F)F)S(C)(=O)=O | 18
CCn1c(-c2nonc2N)nc2cncc(Br)c21 [SB-738004] | 45
